A short description of assay [1]: NCI Yeast Anticancer Drug Screen. Data for the rad50 strain (AID 155).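 Also: 0% = growth of vehicle-only cultures of the same strain.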 As to conditions: S. cerevisiae rad50 strain growth inhibition, hits give high values. The method, boiled down:
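DNA repair mutant yeast, compound exposure, growth read-out; inhibition is taken relative to vehicle.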

Assay [2] is described as follows: NCI Yeast Anticancer Drug Screen. Data for the mec2-1 strain (AID 157). Particulars: S. cerevisiae mec2-1 strain, hits give high values. The method, boiled down: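 Yeast mec2-1 mutant treated with compound. Readout: growth inhibition vs vehicle controls.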
Assay [3] in a line: NCI Yeast Anticancer Drug Screen. Data for the sgs1 mgt1 strain (AID 161).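 Also: 0% = growth of cultures given vehicle only.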 Particulars: S. cerevisiae sgs1 mgt1 strain, hits give high values. The method, boiled down:
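Test agents were incubated with a DNA-repair-mutant yeast strain. Growth was then read and compared against vehicle-treated controls.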

Assay [4] can be described thus: NCI Yeast Anticancer Drug Screen. Data for the cln2 rad14 strain (AID 165).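 Also: 0% = growth equal to vehicle treated cultures.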 As to conditions: S. cerevisiae cln2 rad14 strain, hits give high values. The method, boiled down: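 cln2 rad14 yeast strain; compound exposure; growth inhibition read vs vehicle controls.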
A short description of assay [5]: NCI Yeast Anticancer Drug Screen. Data for the bub3 strain (AID 167). Particulars: S. cerevisiae bub3 mutant strain, hits give high values. The method, boiled down:
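In this screen, a yeast mutant lacking normal mitotic checkpoint function is challenged with compound. Relative growth versus vehicle gives the inhibition value.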

Assay [6] in a line: NCI Yeast Anticancer Drug Screen. Data for the mlh1 rad18 strain (AID 175). As to conditions: S. cerevisiae mlh1 rad18 strain growth inhibition, hits give high values. The procedure, abridged:
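Yeast w/ defined DNA-repair lesions; compound exposure; growth vs vehicle controls → % inhibition.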

Setting [7] is: at 5.0 µM (retest, dose inferred, filed as 0.5).
The mark [8] stands for this setting: at 50.0 µM (retest, dose inferred, filed as 5.0).

About 79,000 compounds went through this panel and 15% of them were active in at least one assay; those are over-represented in the sample as a whole. Unmarked numbers belong to inactive results. Active and inactive are the calls of the source. Rule as the data show it: active = growth inhibition above about 70%; inactive = the rest.

Consider `CCC[CH2][Sn]1([CH2]CCC)[O]CC(CN2CCOCC2)[O]1` (stereo not given), for which the growth inhibition was 27% in assay [1] (setting [7]); 34% in assay [1] (setting [8]); 87.7% (active) in assay [1] (at 50.0 µM); 17% in assay [2] (setting [7]); 35% in assay [2] (setting [8]); 91% (active) in assay [2] (at 50.0 µM). The growth inhibition in assay [3] (setting [7]) is 34%; in assay [3] (setting [8]), 41%; in assay [3] (at 50.0 µM), 91% (active); in assay [4] (setting [7]) it was 26%; in assay [4] (setting [8]), 31%; in assay [4] (at 50.0 µM) it was 88.8% (active). In addition, the growth inhibition is 22% in assay [5] (setting [7]); 27% in assay [5] (setting [8]); 90.3% (active) in assay [5] (at 50.0 µM); 45% in assay [6] (setting [7]); 44% in assay [6] (setting [8]); 88.8% (active) in assay [6] (at 50.0 µM).

Take `O=[C-]c1ccccc1[C-]=O.[Pd+2].c1ccc([PH+](c2ccccc2)c2ccccc2)cc1.c1ccc([PH+](c2ccccc2)c2ccccc2)cc1`: the growth inhibition was 11% in assay [1] (setting [7]); 44% in assay [1] (setting [8]); 34.6% in assay [1] (at 50.0 µM); 7% in assay [2] (setting [7]); 54% in assay [2] (setting [8]); 35% in assay [2] (at 50.0 µM). Further, the growth inhibition in assay [3] (setting [7]) was 23%; in assay [3] (setting [8]), 69%; in assay [3] (at 50.0 µM), 84.5% (active); in assay [4] (setting [7]) it was 5%; in assay [4] (setting [8]) it was 40%; in assay [4] (at 50.0 µM), -0.7%. Also, the growth inhibition was 4% in assay [5] (setting [7]); 97% (active) in assay [5] (setting [8]); 14.7% in assay [5] (at 50.0 µM); 14% in assay [6] (setting [7]); 80% (active) in assay [6] (setting [8]); 60.9% in assay [6] (at 50.0 µM).

With `COc1ccc2nc3ccccc3c(NCCCCN(C)CCCl)c2c1`, the growth inhibition in assay [1] (setting [7]) was 58%; in assay [1] (setting [8]) it was 86% (active); in assay [1] (at 50.0 µM), 77.2% (active); in assay [2] (setting [7]), 23%; in assay [2] (setting [8]), 87% (active); in assay [2] (at 50.0 µM), 70.8% (active). Further, the growth inhibition in assay [3] (setting [7]) is 42%; in assay [3] (setting [8]) it was 99% (active); in assay [3] (at 50.0 µM), 83.9% (active); in assay [4] (setting [7]) it was 34%; in assay [4] (setting [8]), 98% (active); in assay [4] (at 50.0 µM), 70%. Moreover, the growth inhibition is 46% in assay [5] (setting [7]); 99% (active) in assay [5] (setting [8]); 62.6% in assay [5] (at 50.0 µM); 61% in assay [6] (setting [7]); 91% (active) in assay [6] (setting [8]); 75.6% (active) in assay [6] (at 50.0 µM).

In the case of `CC[PH+](CC)CC[S-].CC[PH+](CC)CC[S-].[Au+].[Au+]`, the growth inhibition in assay [1] (setting [7]) was 5%; in assay [1] (setting [8]) it was 13%; in assay [1] (at 50.0 µM) it was 46.4%; in assay [2] (setting [7]), 14%; in assay [2] (setting [8]), 18%; in assay [2] (at 50.0 µM), -0.55%. Also, the growth inhibition in assay [3] (setting [7]) is 12%; in assay [3] (setting [8]), 23%; in assay [3] (at 50.0 µM), 11.2%; in assay [4] (setting [7]) it was 4%; in assay [4] (setting [8]), 6%; in assay [4] (at 50.0 µM) it was -12.4%. The growth inhibition was 14% in assay [5] (setting [7]); 7% in assay [5] (setting [8]); 8.1% in assay [5] (at 50.0 µM); 55% in assay [6] (setting [7]); 15% in assay [6] (setting [8]); -35.8% in assay [6] (at 50.0 µM).

On to `CC(=O)[O][Pb]([O]C(C)=O)([O]C(C)=O)[c]1ccccc1`, for which the growth inhibition is 71% (active) in assay [1] (setting [7]); 98% (active) in assay [1] (setting [8]); 90.5% (active) in assay [1] (at 50.0 µM); 74% (active) in assay [2] (setting [7]); 99% (active) in assay [2] (setting [8]); 93.5% (active) in assay [2] (at 50.0 µM). Besides, the growth inhibition in assay [3] (setting [7]) was 86% (active); in assay [3] (setting [8]), 99% (active); in assay [3] (at 50.0 µM), 93.6% (active); in assay [4] (setting [7]), 35%; in assay [4] (setting [8]), 99% (active); in assay [4] (at 50.0 µM), 89.2% (active). Moreover, the growth inhibition in assay [5] (setting [7]) is 86% (active); in assay [5] (setting [8]), 99% (active); in assay [5] (at 50.0 µM) it was 91.8% (active); in assay [6] (setting [7]), 91% (active); in assay [6] (setting [8]), 98% (active); in assay [6] (at 50.0 µM), 91.2% (active).

As for `Cc1cc(N(CCCl)CCCl)ccc1C1N(Cc2ccc(Cl)cc2Cl)CCCN1Cc1ccc(Cl)cc1Cl`, the growth inhibition in assay [1] (setting [7]) was 42%; in assay [1] (setting [8]) it was 85% (active); in assay [1] (at 50.0 µM), 40.5%; in assay [2] (setting [7]), -4%; in assay [2] (setting [8]) it was 65%; in assay [2] (at 50.0 µM), 18.2%. Besides, the growth inhibition in assay [3] (setting [7]) is 25%; in assay [3] (setting [8]) it was 91% (active); in assay [3] (at 50.0 µM), 57.5%; in assay [4] (setting [7]), 14%; in assay [4] (setting [8]), 60%; in assay [4] (at 50.0 µM), 14.4%. The growth inhibition in assay [5] (setting [7]) is 22%; in assay [5] (setting [8]), 92% (active); in assay [5] (at 50.0 µM) it was 16.1%; in assay [6] (setting [7]), 18%; in assay [6] (setting [8]) it was 96% (active); in assay [6] (at 50.0 µM), 52.2%.

`C#CC(O)(CC)CC`: the growth inhibition was -4% in assay [1] (setting [7]); 10% in assay [1] (setting [8]); 69.1% in assay [1] (at 50.0 µM); 0% in assay [2] (setting [7]); -4% in assay [2] (setting [8]); 13.4% in assay [2] (at 50.0 µM). The growth inhibition is -3% in assay [3] (setting [7]); -2% in assay [3] (setting [8]); 77.1% (active) in assay [3] (at 50.0 µM); -6% in assay [4] (setting [7]); -5% in assay [4] (setting [8]); 3.5% in assay [4] (at 50.0 µM). Further, the growth inhibition is -1% in assay [5] (setting [7]); 2% in assay [5] (setting [8]); 38.8% in assay [5] (at 50.0 µM); -1% in assay [6] (setting [7]); 9% in assay [6] (setting [8]); 73.5% (active) in assay [6] (at 50.0 µM).

As for `CC(Cl)CN1COc2c3c(c4ccccc4c2C1)CN(CC(C)Cl)CO3` (stereo not given), the growth inhibition in assay [1] (setting [7]) is 0%; in assay [1] (setting [8]), 98% (active); in assay [1] (at 50.0 µM), 83.7% (active); in assay [2] (setting [7]) it was 2%; in assay [2] (setting [8]) it was 99% (active); in assay [2] (at 50.0 µM), 68.8%. In addition, the growth inhibition was -3% in assay [3] (setting [7]); 99% (active) in assay [3] (setting [8]); 82.8% (active) in assay [3] (at 50.0 µM); 0% in assay [4] (setting [7]); 95% (active) in assay [4] (setting [8]); 77.5% (active) in assay [4] (at 50.0 µM). Further, the growth inhibition in assay [5] (setting [7]) is 0%; in assay [5] (setting [8]), 98% (active); in assay [5] (at 50.0 µM), 66.4%; in assay [6] (setting [7]), 0%; in assay [6] (setting [8]), 97% (active); in assay [6] (at 50.0 µM), 81.8% (active).

Consider `CC1Oc2cc3c(-c4c(O)cc(O)c5c(O)c6c(cc45)OC(C)C(C)C6=O)c(O)cc(O)c3c(O)c2C(=O)C1C` (stereo not given), for which the growth inhibition in assay [1] (setting [7]) is 8%; in assay [1] (setting [8]) it was 85% (active); in assay [1] (at 50.0 µM) it was 83.1% (active); in assay [2] (setting [7]), -10%; in assay [2] (setting [8]), 83% (active); in assay [2] (at 50.0 µM) it was 84.2% (active). For the same molecule, the growth inhibition in assay [3] (setting [7]) was -2%; in assay [3] (setting [8]), 86% (active); in assay [3] (at 50.0 µM), 83% (active); in assay [4] (setting [7]), 30%; in assay [4] (setting [8]), 69%; in assay [4] (at 50.0 µM), 82.8% (active). For the same molecule, the growth inhibition in assay [5] (setting [7]) was -8%; in assay [5] (setting [8]), 81% (active); in assay [5] (at 50.0 µM) it was 81.2% (active); in assay [6] (setting [7]) it was 10%; in assay [6] (setting [8]) it was 84% (active); in assay [6] (at 50.0 µM) it was 84.2% (active).

For `O=C(c1ccc2ccccc2c1)N1CC1`, the growth inhibition is -27% in assay [1] (setting [7]); 23% in assay [1] (setting [8]); 71.8% (active) in assay [1] (at 50.0 µM); -6% in assay [2] (setting [7]); -12% in assay [2] (setting [8]); -1.65% in assay [2] (at 50.0 µM). The growth inhibition is -14% in assay [3] (setting [7]); 5% in assay [3] (setting [8]); 41.8% in assay [3] (at 50.0 µM); -12% in assay [4] (setting [7]); 57% in assay [4] (setting [8]); 66.5% in assay [4] (at 50.0 µM). The growth inhibition was 2% in assay [5] (setting [7]); 54% in assay [5] (setting [8]); 58.9% in assay [5] (at 50.0 µM); -24% in assay [6] (setting [7]); 52% in assay [6] (setting [8]); 63.2% in assay [6] (at 50.0 µM).

The values are drawn from PubChem BioAssay (NCI).
